# Results taken from PubChem BioAssay (NCATS).
# Active and inactive are the calls of the source. The call rests on the fitted dose curve; in most records, active means well fitted curve in the direction sought with a large enough effect; inconclusive means small, poorly fitted or top-dose-only effect, or another doubt; inactive means no such curve, though single readings can be large or run the other way.
# Molecular target: Alpha-galactosidase (Coffea arabica) (UniProt Q42656)
# Assay: Counterscreen for Glucocerebrosidase Inhibitors: qHTS Assay for Coffee Bean alpha-Galactosidase at pH 4.5 (AID 957)
# Details: purified coffee bean alpha-galactosidase, fluorogenic substrate; series mostly up to 76.9 µM
# Outline: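 Fluorogenic read-out: 4-methylumbelliferone at Ex 365/Em 440 nm after NaOH/glycine stop (pH 10). Enzyme 2 nM, 4-MU-alpha-galactoside 80 uM, citrate buffer pH 4.5, 20 min RT; normalized to no-enzyme and enzyme controls.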
# Alpha-galactosidase (Coffea arabica), sequence (Q42656 whole entry, looked up): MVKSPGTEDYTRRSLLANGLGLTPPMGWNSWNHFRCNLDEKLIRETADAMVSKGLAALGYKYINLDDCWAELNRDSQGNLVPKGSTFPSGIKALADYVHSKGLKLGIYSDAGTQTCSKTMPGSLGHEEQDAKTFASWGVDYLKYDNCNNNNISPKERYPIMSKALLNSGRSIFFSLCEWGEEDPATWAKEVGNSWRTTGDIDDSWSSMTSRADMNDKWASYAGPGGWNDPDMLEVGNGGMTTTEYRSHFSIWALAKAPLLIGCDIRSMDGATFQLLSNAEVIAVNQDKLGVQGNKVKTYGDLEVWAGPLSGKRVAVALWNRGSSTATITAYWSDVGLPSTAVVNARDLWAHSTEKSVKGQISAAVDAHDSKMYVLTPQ
row,Compound,outcome
1,Oc1cc2c(cc1O)CN(C(=S)NCCc1ccc(Cl)cc1)CCC2,inactive
2,CN(C)c1nc(N)c(C(=O)N=C(N)N)nc1Cl,inactive
3,CCCCCCCCCCCCCCC[C@H](O)[C@H](N)CO,inactive
4,O=C(O)C1=CCCNC1,inactive
5,COC(=O)c1c(C)[nH]c(C)c1C(=O)c1ccccc1Cc1ccccc1,inactive
6,CN[C@H](CC(=O)O)C(=O)O,inactive
7,O=c1ccc2c(OCCCCc3ccccc3)c3ccoc3cc2o1,inactive
8,NCCSSCCN,inactive
9,O=c1onc2n1-c1cc(Br)ccc1OC2,inactive
10,Cc1ccc([N+](=O)[O-])cc1S(=O)(=O)N(C)C,inactive
11,N[C@H](C(=O)O)[C@H](O)C(=O)O,inactive
12,O=C(O)c1cc(=O)cc(C(=O)O)[nH]1,inactive
13,Nc1ccc(-c2ccc3ccccc3n2)cc1,inactive
14,O=C(O)c1cc2cc(F)ccc2[nH]1,inactive
15,CC[N+](CC)(CC)CC(=O)Nc1c(C)cccc1C,inactive
16,CCCN(CC1CC1)c1nc(C)nc(Nc2c(Cl)cc(Cl)cc2Cl)c1Cl,inactive
17,CNCCNS(=O)(=O)c1cccc2cnccc12,inactive
18,NC1(C(=O)O)CCCCC1,inactive
19,Cc1nc(N=Nc2ccc(S(=O)(=O)O)cc2S(=O)(=O)O)c(COP(=O)(O)O)c(C=O)c1O,inactive
20,C/C(=C\c1ccc(C(=O)O)cc1)c1ccc2c(c1)C(C)(C)CCC2(C)C,inactive

row,Compound,outcome
1,COc1ccc2c(c1)c(CC(=O)O)c(C)n2Cc1ccc(Cl)cc1,inactive
2,CSC(=N)N,inactive
3,C#CCn1c(=O)c2c(ncn2C)n(C)c1=O,inactive
4,COc1cc2c(CCNC(C)=O)c[nH]c2cc1O,inactive
5,CCN(CC)CCOC(=O)c1cc(Cl)c(N)cc1OC,inactive
6,COc1ccccc1N1CCN(CCCCN2C(=O)c3ccccc3C2=O)CC1,inactive
7,O=C(O)/C(=C/c1c(C(=O)O)[nH]c2cc(Cl)cc(Cl)c12)c1ccccc1,inactive
8,Cn1c(=O)c2[nH]c(-c3ccc(S(=O)(=O)O)cc3)nc2n(C)c1=O,inactive
9,NCCNS(=O)(=O)c1cccc2c(Cl)cccc12,inactive
10,COc1cc(/C=C(\C#N)C(=O)c2ccc(O)c(O)c2)cc(I)c1O,inactive
11,COc1ccc(C(=O)NCc2cccnc2)cc1C(=O)NCc1cccnc1,inactive
12,NC1(C(=O)O)CC1,inactive
13,Cn1c(=O)c2[nH]c(C3CCCC3)nc2n(C)c1=O,inactive
14,NC(=O)C(=O)O,inactive
15,Cn1c(=O)[nH]c2ncn(C)c2c1=O,inactive
16,N#C/C(=C\c1ccc(O)c(O)c1)C(=O)c1ccc(O)c(O)c1,inactive
17,CN1CCN(c2nc3cc(C(F)(F)F)ccc3n3cccc23)CC1,inactive
18,NCCCCN,inactive
19,CC1(C)CCC=[N+]1[O-],inactive
20,C[C@H](O)C(=O)C1=Nc2c(nc(N)[nH]c2=O)NC1,inactive
